# Test results published in PMC7862700, “An all-to-all approach to the identification of sequence-specific readers for epigenetic DNA modifications on cytosine”.
# Assays:
# Experiment in all cases: DAPPL (digital affinity profiling via proximity ligation, sequencing); 10 mM Tris-HCl pH 7.5, 50 mM NaCl, 1 mM DTT, 4% glycerol, room temperature, 30 min; GST-TFs on glutathione beads, 16-mer random dsDNA library, 0.1% formaldehyde crosslink after washing; high values mean tight binding
# FEV = biological target: T1, FEV (Homo sapiens, UniProt Q99581 1-238); settings: protein: recombinant; tags: N-terminal GST; dsDNA, one strand shown
# T1 sequence: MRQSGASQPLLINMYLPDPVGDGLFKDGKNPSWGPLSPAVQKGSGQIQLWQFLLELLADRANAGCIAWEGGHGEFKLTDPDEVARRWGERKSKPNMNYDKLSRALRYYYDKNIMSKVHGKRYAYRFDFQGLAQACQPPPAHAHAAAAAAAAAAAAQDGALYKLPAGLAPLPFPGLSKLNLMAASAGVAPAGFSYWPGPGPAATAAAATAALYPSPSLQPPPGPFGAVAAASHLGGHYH
# How it was run: (§1)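 Each value of binding signal is a hexamer's read frequency for a factor divided by the same hexamer's frequency in the tag-only sample. Barcoded, bead-captured GST fusions of human transcription factors made in yeast were pooled with that sample and incubated with 200 nmole of a random double-stranded 16-mer DNA library in Tris/NaCl/DTT/glycerol buffer at room temperature for 30 min. Washing, 0.1% formaldehyde crosslinking, proximity ligation, PCR and Illumina NextSeq500 sequencing followed.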
# ETV5 = ETV5 (Homo sapiens, UniProt P41161 1-510); settings: protein: recombinant; tags: N-terminal GST; dsDNA, one strand shown
# How it was run: as §1
# HSF1 = HSF1 (Homo sapiens, UniProt Q00613 1-529); settings: protein: recombinant; tags: N-terminal GST; chain copies: 3; dsDNA, one strand shown
# How it was run: as §1
# SPIC = biological target: T2, SPIC (Homo sapiens, UniProt Q8N5J4 1-248); settings: protein: recombinant; tags: N-terminal GST; dsDNA, one strand shown
# T2 sequence: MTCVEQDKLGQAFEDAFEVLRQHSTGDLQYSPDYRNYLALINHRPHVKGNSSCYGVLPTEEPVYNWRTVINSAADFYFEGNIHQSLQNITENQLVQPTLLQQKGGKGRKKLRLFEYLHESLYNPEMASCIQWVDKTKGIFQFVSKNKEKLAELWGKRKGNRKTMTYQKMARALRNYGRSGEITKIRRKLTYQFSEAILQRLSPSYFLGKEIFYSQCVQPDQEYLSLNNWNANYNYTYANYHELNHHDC
# How it was run: as §1
# ELF4 = ELF4 (Homo sapiens, UniProt Q99607 1-663); settings: protein: recombinant; tags: N-terminal GST; dsDNA, one strand shown
# How it was run: as §1
# ELK4 = biological target: T3, ELK4 (Homo sapiens, UniProt P28324-2 1-405); settings: protein: recombinant; tags: N-terminal GST; dsDNA, one strand shown
# T3 sequence: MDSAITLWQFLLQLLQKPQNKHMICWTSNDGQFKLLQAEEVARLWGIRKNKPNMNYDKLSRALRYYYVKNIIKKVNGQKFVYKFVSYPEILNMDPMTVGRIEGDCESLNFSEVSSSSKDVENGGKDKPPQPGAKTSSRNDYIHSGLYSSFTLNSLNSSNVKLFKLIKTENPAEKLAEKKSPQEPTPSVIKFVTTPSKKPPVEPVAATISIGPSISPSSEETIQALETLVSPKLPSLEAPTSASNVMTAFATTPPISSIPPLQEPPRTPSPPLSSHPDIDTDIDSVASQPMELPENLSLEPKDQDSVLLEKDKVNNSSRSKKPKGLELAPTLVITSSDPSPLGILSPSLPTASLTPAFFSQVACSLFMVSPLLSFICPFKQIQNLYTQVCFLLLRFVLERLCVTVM
# How it was run: as §1
# ETV2 = biological target: T4, ETV2 (Homo sapiens, UniProt O00321 1-342); settings: protein: recombinant; tags: N-terminal GST; dsDNA, one strand shown
# T4 sequence: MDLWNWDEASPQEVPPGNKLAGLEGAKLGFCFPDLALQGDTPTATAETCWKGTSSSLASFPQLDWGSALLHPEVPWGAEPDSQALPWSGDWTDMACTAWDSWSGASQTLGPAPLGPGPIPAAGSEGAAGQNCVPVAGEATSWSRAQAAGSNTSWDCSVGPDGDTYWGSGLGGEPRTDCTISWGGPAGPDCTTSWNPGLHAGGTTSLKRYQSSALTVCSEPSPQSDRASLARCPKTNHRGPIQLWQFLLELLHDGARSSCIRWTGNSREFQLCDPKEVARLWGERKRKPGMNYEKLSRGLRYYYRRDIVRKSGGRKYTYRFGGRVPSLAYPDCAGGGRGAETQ
# How it was run: as §1
# ELF3 = biological target: T5, ELF3 (Homo sapiens, UniProt P78545 1-371); settings: protein: recombinant; tags: N-terminal GST; dsDNA, one strand shown
# T5 sequence: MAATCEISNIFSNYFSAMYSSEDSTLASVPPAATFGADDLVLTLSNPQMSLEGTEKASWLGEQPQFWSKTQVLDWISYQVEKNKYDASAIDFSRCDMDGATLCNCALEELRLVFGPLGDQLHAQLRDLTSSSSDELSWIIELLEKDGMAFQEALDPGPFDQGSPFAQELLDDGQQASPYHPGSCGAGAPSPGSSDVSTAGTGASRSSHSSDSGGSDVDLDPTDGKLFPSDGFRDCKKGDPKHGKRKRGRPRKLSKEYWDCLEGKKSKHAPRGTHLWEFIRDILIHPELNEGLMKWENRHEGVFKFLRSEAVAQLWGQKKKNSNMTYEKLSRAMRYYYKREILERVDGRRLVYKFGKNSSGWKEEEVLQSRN
# How it was run: as §1
# CRX = CRX (Homo sapiens, UniProt O43186 1-299); settings: protein: recombinant; tags: N-terminal GST; dsDNA, one strand shown
# How it was run: as §1
# ETV1 = ETV1 (Homo sapiens, UniProt P50549 1-477); settings: protein: recombinant; tags: N-terminal GST; dsDNA, one strand shown
# How it was run: as §1
# Chain of HSF1 (Q00613 whole entry): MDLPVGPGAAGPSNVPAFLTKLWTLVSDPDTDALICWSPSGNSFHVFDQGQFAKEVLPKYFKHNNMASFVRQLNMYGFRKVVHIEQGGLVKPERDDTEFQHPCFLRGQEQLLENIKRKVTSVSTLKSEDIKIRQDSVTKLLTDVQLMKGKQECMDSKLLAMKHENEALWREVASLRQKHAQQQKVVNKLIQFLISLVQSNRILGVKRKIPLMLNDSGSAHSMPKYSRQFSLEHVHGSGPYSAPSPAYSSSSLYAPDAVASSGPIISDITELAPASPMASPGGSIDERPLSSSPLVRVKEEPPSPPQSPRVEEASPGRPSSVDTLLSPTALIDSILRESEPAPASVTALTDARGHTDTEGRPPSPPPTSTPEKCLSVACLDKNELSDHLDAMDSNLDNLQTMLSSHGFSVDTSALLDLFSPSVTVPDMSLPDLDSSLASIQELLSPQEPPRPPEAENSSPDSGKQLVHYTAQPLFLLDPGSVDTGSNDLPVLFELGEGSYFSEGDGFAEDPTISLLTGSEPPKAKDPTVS
# Chain of ETV5 (P41161 whole entry): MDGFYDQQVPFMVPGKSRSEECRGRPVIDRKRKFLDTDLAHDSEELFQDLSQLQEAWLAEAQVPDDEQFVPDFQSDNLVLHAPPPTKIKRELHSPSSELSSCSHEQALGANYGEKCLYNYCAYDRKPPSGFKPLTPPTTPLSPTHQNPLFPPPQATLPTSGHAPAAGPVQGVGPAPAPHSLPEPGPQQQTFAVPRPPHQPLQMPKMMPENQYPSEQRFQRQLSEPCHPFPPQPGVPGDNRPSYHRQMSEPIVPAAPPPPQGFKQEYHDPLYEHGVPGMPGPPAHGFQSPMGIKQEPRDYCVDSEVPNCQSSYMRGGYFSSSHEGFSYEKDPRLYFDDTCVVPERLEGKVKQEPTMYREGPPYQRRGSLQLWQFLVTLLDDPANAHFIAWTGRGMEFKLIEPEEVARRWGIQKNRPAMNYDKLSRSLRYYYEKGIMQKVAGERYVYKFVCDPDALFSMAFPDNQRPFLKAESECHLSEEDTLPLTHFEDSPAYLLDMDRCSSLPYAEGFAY
# Chain of ELF4 (Q99607 whole entry): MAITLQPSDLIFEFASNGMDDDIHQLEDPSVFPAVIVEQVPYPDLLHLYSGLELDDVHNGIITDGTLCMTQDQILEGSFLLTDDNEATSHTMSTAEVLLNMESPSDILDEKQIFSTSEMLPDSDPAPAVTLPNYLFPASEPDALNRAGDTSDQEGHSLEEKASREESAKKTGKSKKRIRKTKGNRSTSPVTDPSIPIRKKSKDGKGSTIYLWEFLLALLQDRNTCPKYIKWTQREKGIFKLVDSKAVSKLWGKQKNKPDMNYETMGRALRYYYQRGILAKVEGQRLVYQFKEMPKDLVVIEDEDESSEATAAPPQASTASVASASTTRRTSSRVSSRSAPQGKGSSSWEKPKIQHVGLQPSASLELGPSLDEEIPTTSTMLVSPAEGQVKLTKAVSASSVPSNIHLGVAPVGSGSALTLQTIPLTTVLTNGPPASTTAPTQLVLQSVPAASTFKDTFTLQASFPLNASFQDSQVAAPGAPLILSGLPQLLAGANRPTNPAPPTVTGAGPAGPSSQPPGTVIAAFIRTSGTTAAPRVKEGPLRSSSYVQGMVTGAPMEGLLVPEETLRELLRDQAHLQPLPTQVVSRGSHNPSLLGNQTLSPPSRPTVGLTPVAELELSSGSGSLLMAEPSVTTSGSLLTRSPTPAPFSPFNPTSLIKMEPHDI
# Chain of CRX (O43186 whole entry): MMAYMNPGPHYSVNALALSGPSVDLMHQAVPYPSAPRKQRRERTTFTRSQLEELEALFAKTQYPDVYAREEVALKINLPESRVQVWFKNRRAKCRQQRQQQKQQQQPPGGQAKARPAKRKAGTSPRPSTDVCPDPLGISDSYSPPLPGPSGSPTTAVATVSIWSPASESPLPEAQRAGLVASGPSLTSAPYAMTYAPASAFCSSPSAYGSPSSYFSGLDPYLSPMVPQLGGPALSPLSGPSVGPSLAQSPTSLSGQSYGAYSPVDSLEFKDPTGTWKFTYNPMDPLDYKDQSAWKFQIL
# Chain of ETV1 (P50549 whole entry): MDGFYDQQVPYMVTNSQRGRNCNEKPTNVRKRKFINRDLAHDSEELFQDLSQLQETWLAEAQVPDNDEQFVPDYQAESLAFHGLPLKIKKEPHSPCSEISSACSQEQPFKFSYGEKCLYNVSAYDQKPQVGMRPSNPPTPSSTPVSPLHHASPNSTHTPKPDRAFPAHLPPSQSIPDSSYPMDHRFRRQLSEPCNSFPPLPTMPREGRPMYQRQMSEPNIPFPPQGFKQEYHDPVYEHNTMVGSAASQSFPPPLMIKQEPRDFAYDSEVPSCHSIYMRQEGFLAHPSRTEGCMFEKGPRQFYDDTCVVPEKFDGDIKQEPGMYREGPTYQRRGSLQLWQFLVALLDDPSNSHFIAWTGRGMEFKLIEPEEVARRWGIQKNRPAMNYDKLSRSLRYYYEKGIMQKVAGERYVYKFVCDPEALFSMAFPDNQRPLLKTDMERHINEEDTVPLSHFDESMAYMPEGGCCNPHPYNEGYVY
sequence,measurement,setting,value
CAAAAC,binding signal,FEV,"1.3 fold enrichment (6-mer frequency, TF over GST control)"
same,binding signal,ETV5,"1.26 fold enrichment (6-mer frequency, TF over GST control)"
same,binding signal,HSF1,"1.05 fold enrichment (6-mer frequency, TF over GST control)"
same,binding signal,SPIC,"1.23 fold enrichment (6-mer frequency, TF over GST control)"
same,binding signal,ELF4,"1.34 fold enrichment (6-mer frequency, TF over GST control)"
same,binding signal,ELK4,"1.28 fold enrichment (6-mer frequency, TF over GST control)"
same,binding signal,ETV2,"1.24 fold enrichment (6-mer frequency, TF over GST control)"
same,binding signal,ELF3,"1.28 fold enrichment (6-mer frequency, TF over GST control)"
same,binding signal,CRX,"1.02 fold enrichment (6-mer frequency, TF over GST control)"
same,binding signal,ETV1,"1.2 fold enrichment (6-mer frequency, TF over GST control)"
